Bioassay records: PubChem, National Center for Advancing Translational Sciences (NCATS)
Marburg entry inh – inhibitors of Marburg virus binding or cell entry; hit rate 1.8% among 300,000; Potency, µM (series often up to 37.8 µM), hits mostly inhibitors; Marburg virus pseudotyped entry inhibition, cell reporter; AID 540276; calls by dose curve; tested in HEK293 cells
FMDV antiviral – blocks foot and mouth disease virus; FMDV antiviral cell-based qHTS; Potency, µM (highest dose often 57.9 µM), most hits filed as inhibitors; hit rate 1.2% among 410,000; calls by dose curve; tested in HEK293T cells; note: read-out not given here; nearly all actives have a fitted effect of over 45% in size
HCV inh – inhibitors of hepatitis C virus infection | Huh7.5.1 HCVcc-Cre infection, luciferase reporter, 44 h | Potency, µM (titrated, usually from 41.8 µM), usual class: inhibitors | hit rate 3.4% among 340,000; active = well fitted inhibition curve with a large enough effect; inconclusive = small, poorly fitted or top-dose-only effect, or another doubt; inactive = no such curve, though single readings can be large or run the other way
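Luciferase read-out (15 sec integration) after a 15 min room-temperature substrate step quantifies HCVcc-Cre infection. Cells, 1,000 per well, had compound added 4 h post-plating, then virus at ~0.5 moi, and were cultured 44 h.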
HCMV inh – inhibitors of human cytomegalovirus | HFF cells, HCMV-luciferase reporter, 72 h; active compounds read low | activity change, negative = inhibition, % at 57.5 µM | hit rate 4.5% among 410,000 | AID 1259415; in the data active = activity change below about -60%; inconclusive = no clear call, values can overlap the other calls; inactive = above about -39%
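Human foreskin fibroblasts infected with luciferase-reporter HCMV at MOI 1 PFU/cell, compounds at two doses. Luciferase measured 72 h post infection; normalized to buffer-only basal and Salinomycin (10uM) controls.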
LASV entry inh – Lassa virus entry inhibition; Lassa virus pseudotype entry inhibition, cell reporter; hit rate 1.2% among 300,000; Potency, µM (top dose mostly 37.9 µM), hits mostly inhibitors; calls by dose curve; tested in HEK293 cells; note: nearly all actives have a fitted effect of over 50% in size
A number is an active result; . = inactive; ? = inconclusive; / = no result shown; ! = not active in a repeat. Shown are actives, neighbours in structure and some others; about 7.9% of the full set was active somewhere.

SMILES	Marburg entry inh	FMDV antiviral	HCV inh	HCMV inh	LASV entry inh
CS(=O)(=O)N1CCCC(c2nc(-c3ccc(S(=O)(=O)NCc4ccccc4)cc3)no2)C1 (configuration not stated)	0.13µM!	?	?	-94.8	?
O=C(Nc1ccccc1F)c1ccc2sc([C@H]3C[C@H](O)[C@@H](CO)O3)nc2c1	/	.	/	.	/
COc1cccc(C2=CC(=O)CC(C)(C)C2)n1	/	.	.	.	/
CCSc1nc(O)c([C@H]2OC(=O)c3c2ccc(OC)c3OC)c(=O)n1-c1ccccc1	.	/	/	/	/
O=C1CCCC2=C1C(c1ccncc1)c1c(nc(SCc3ccccc3Cl)[nH]c1=O)N2 (configuration not stated)	10µM	.	.	.	?
CCOC(=O)C(O)(c1ccc(NC(=S)NC(=O)c2ccc(Cl)cc2Cl)cc1)C(F)(F)F (configuration not stated)	?	.	?	.	?
Cc1ccc(S(=O)(=O)N[C@@H](CCCCN)C(=O)CCl)cc1	13µM!	.	?	.	.
NC(=O)c1ccsc1NC(=O)COC(=O)Cc1c[nH]c2ccccc12	.	20µM	?	.	?
O=S(=O)(NCC(c1ccco1)N1CCc2ccccc2C1)c1ccc(Br)cc1 (configuration not stated)	?	.	?	.	?
COc1cccc(Cn2nnc3c(=O)[nH]c(C4CCN(C(=O)c5ccccc5Cl)CC4)nc32)c1	.	.	/	.	.
CCOc1ccc(S(=O)(=O)Nc2ccc(C(=O)N/N=C(\C)c3ccc(-n4ccnc4)cc3)cc2)cc1	11µM	.	.	.	?
Cc1ccc(-c2nnc(N3CCC(C)CC3)c3ccccc23)cc1C	.	20µM	?	.	.
CNC(=O)c1ccsc1NC(=O)c1ccc(S(=O)(=O)N2CCCc3ccccc32)cc1	?	?	10µM	-62.2	16.4µM
O=C1CCc2cccc(O)c2N1	.	.	.	.	?
CCOc1ccc(CNC(=O)C2CCN(C(=O)N3CC(CC)Oc4ccccc43)CC2)cc1 (configuration not stated)	/	.	/	.	.
CCC(=O)C1=C(c2ccc(F)cc2)N(C(=O)CC)n2c(nnc2-c2ccc(OC)cc2)S1	/	?	/	.	?
O=C(CSc1ccsc1[N+](=O)[O-])N1CCN(c2ccccn2)CC1	?	.	.	-67.8	.
Cc1cc(Nc2ccc(F)cc2F)nc(-n2nc(C)cc2C)n1	/	.	/	?	.
O=C(Nc1nccs1)C12CC3CC(C1)CC(C(=O)Nc1nccs1)(C3)C2	?	25µM	?	.	.
COCCCNC(=O)CCCN1C(=O)c2cccnc2Sc2ccccc21	/	.	.	.	/
CCOc1ccc(Cc2nnc(SCC(=O)Nc3ccccc3)n(N)c2=O)cc1	.	.	?	.	?
CC1CN(CCCCOc2cccc(Oc3ccccc3)c2)CC(C)O1 (configuration not stated)	?	?	.	.	?
COc1ccc2cc(-c3c(-c4ccncc4)nc(-c4ccc(S(C)(=O)=O)cc4C)n3C)ccc2c1	/	/	/	/	7.9µM
Cc1cc(C(=O)NCCN2CCN(c3cccc(Cl)c3)CC2)n(-c2ccccc2)n1	7.3µM	?	?	.	7.3µM
Cn1c(/C=C/c2ccc(Cl)cc2Cl)c([N+](=O)[O-])c(=O)n(C)c1=O	/	31.6µM	?	-98.0	/
SMILES	Marburg entry inh	FMDV antiviral	HCV inh	HCMV inh	LASV entry inh
COc1cc(/C=C/c2noc(-c3ccccc3O)n2)cc(OC)c1OC	.	.	.	.	.
O=C1CCN(CCc2ccccc2)CCN1CCSc1ccc(Br)cc1	/	.	.	.	/
O=C(Cc1csc(NC(=O)Nc2ccc(Cl)cc2)n1)NC1CCCC1	?	.	7.1µM	?	.
COc1ccc(CNC(=O)C(c2ccc(C)cc2)N(Cc2cccs2)C(=O)c2ccc3c(c2)OCCO3)cc1 (configuration not stated)	12µM	?	11µM	?	?
CCOC(=O)c1ccc(NC(=O)CSc2nccn2Cc2ccc(OC)cc2)cc1	/	.	/	.	?
CCCC(=O)C1=C(c2ccc(C)c(C)c2)N(C(=O)CCC)n2c(CC)nnc2S1	/	.	/	-76	.
O=c1cc(-c2ccccc2Cl)oc2ccc([N+](=O)[O-])c(O)c12	.	.	.	.	.
Cc1cc(C(=O)NC2CCCc3c2cnn3-c2ccc(C)c(C)c2)no1 (configuration not stated)	/	?	?	.	/
COc1ccc2c(c1)OC(C)CN(CC(=O)NCc1cn[nH]c1-c1ccc(F)cc1)C2 (configuration not stated)	/	.	/	/	/
O=C1Nc2ccccc2C12OCCCO2	?	.	.	.	.
C=CC(=O)N1C/C(=C/c2ccc(F)cc2)C(=O)/C(=C\c2ccc(F)cc2)C1	?	8.9µM	?	-100	2.5µM
Cc1ccc(NC(=O)c2sc3ncnc(N4CCN(c5ccccn5)CC4)c3c2C)c(C)c1	/	.	?	?	/
O=C1C=C(c2ccccc2)C[C@H](c2cccs2)[C@H]1n1nnc([N+](=O)[O-])n1	2µM	.	?	?	?
Cc1ccc(NC(=O)CNCc2cccs2)c(Br)c1	/	.	.	.	/
CC1CCCC(NC(=O)c2ccc3snnc3c2)C1C (configuration not stated)	/	.	.	.	/
COc1ccc(NC(=O)CSc2ccccn2)cc1OC	.	.	.	.	.
O=c1c2ccccc2nc(COc2ccccc2)n1/N=C/c1c[nH]c2ccccc12	.	.	.	.	?
O=C(Nc1ccc2ccccc2c1)c1cn(-c2ccccc2)nc1-c1cccs1	?	.	?	-60.1	?
O=C(Nc1nnc(-c2ccncc2)o1)c1ccc(Br)s1	8.91µM	.	?	.	?
Cc1nc(CC(=O)Nc2nc(-c3ccccc3)cs2)cs1	.	.	?	-73	?
O=C(CN1C(=O)c2ccccc2S1(=O)=O)c1ccc2c(c1)OCCO2	/	3.55µM	.	-98.4	/
COc1ccc(CC(N)c2csc(NC(=O)c3ccccc3OC)n2)cc1 (configuration not stated)	/	.	/	-81.5	/
CN(CC1COCCO1)C(=O)c1cnn(-c2nccc(-c3ccccc3C(F)(F)F)n2)c1C1CC1 (configuration not stated)	/	.	/	/	/
COc1ccc(OC)c(NC(=O)C(Cc2ccccc2)NS(=O)(=O)c2ccc3c(c2)CCC(=O)N3)c1 (configuration not stated)	.	.	/	.	?
Cc1cccc(N2CCN(C(=O)c3cc4ccc5cccnc5c4[nH]3)CC2C)c1 (configuration not stated)	/	.	/	-108	.
COCCCN=C1NN=C(c2cc(C)n(Cc3ccco3)c2C)CS1	16µM	.	.	.	?
COc1cc2c(C(=O)N(C)c3cc(Cl)ccc3OC)cn(CC(C)C)c(=O)c2cc1OC	?	.	/	-61	.
Cc1ccn(CCC(=O)N2CCc3ccccc32)n1	/	.	.	.	/
COc1ccc(CN2CCCC(n3cc(C(=O)NC4CCCC4)nn3)C2)c2ccccc12 (configuration not stated)	/	.	/	/	/
COc1ccc(CC(=O)Oc2ccc(C(C)(C)C)cc2)cc1S(=O)(=O)N1CCOCC1	.	.	?	.	.
